The values below come from PubChem BioAssay AID1030 (National Center for Advancing Translational Sciences (NCATS), 2008).

In all, about 220,000 compounds went through this assay and about 16,000 (7.3%) were called active. Where a call stands in place of a potency, no number is given. Not shown: some 25% with an inconclusive outcome. This is one part of a sample in which actives are shown more often than they occur. Calls follow the shape of the dose curve; as a rule, active = well fitted inhibition curve with a large enough effect (not every such curve was filed as active); inconclusive = small, poorly fitted or top-dose-only effect, or another doubt; inactive = no such curve, though single readings can be large or run the other way.
Potency is read from the fitted curve at half-maximal effect.

Chain of Aldehyde dehydrogenase 1A1 (Homo sapiens) (P00352 whole entry, looked up): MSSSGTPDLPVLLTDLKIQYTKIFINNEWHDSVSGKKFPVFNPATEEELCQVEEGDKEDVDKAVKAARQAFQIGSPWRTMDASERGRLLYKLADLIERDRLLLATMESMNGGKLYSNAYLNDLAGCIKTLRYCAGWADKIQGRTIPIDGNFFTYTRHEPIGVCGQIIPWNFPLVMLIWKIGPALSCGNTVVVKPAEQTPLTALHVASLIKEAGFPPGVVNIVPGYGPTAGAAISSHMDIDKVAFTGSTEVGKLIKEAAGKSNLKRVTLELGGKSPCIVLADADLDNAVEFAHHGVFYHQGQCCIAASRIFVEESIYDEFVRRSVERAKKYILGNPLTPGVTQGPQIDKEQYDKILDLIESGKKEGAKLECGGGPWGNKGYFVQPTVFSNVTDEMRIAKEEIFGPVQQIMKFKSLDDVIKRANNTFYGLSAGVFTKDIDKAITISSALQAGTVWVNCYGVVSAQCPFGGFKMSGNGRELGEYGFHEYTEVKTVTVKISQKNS

The test concerns the target Aldehyde dehydrogenase 1A1 (Homo sapiens) (UniProt P00352). The test can be described thus: qHTS Assay for Inhibitors of Aldehyde Dehydrogenase 1 (ALDH1A1). To be noted: Purified ALDH1A1, NADH fluorescence, propionaldehyde substrate; series mostly up to 75.3 µM. In general terms: In qHTS, concentration-response curves come from the screen itself.
On to `O=C1C(=O)N(c2ccccc2)c2ccccc21`, for which the Potency is 6.31 µM (active).
For `O=[N+]([O-])c1cc(S(=O)(=O)Nc2cccc(Cl)c2)ccc1N=Nc1c(O)[nH]c2ccccc12`, the Potency result was “inactive”.
The value for `CN(C)c1nc(N)nc(CSc2ccccn2)n1` was “inactive”; that for `Cc1cccc(NC(=O)c2ccc3nsnc3c2)c1C` was “inactive”; that for `CCn1c(SCc2cc(=O)n3ccsc3n2)nc2ccccc21` was “inactive”.
Consider `O=C(CC1NCCc2ccccc21)Nc1cccc(Cl)c1` (stereo not drawn), for which the Potency entry is “inactive”.
Turning to `Cc1ccc(S(=O)(=O)N2CCC(C(=O)N[C@@H](C)C(=O)NCc3ccco3)CC2)cc1`, the Potency entry was “inactive”.
Take `Cc1cc(C)c(NC(=O)c2oc3ccccc3c2COc2ccccc2)c(C)c1`: the Potency result is “inactive”.
For `Cc1ccnc(NC(=O)c2ccco2)n1`, the Potency result is “inactive”.
Take `C/C(=C\C(=O)c1ccc(Br)cc1)N1CCCCC1`: the Potency is 25.1 µM (active).
With `Cc1ccc(CN2CCC(N3CCC(C(=O)NCC4CCCO4)CC3)CC2)o1` (stereo not drawn), the Potency entry was “inactive”.
Take `Clc1ccccc1CSc1nnc(-c2ccco2)c(-c2ccco2)n1`: the Potency was 10 µM (active).
Consider `CCOC(=O)N1CC=C2C(C#N)=C(N)C(C#N)(C#N)[C@H](c3cccs3)[C@H]2C1`, for which the Potency was 20 µM (active).
To `CCC(C)(C)NC(=O)C(c1cccc(OC)c1OC)N(CC(C)C)C(=O)CCC(=O)Nc1cc(C)on1` (stereo not drawn) belongs “inactive”; to `O=C(NCc1ccco1)c1cc2sccc2n1Cc1ccc(F)cc1`, “inactive”; to `CC(=O)Nc1ccc(C(=O)OCC(=O)Nc2ccc([N+](=O)[O-])cc2C(F)(F)F)cc1`, “inactive”.
The value for `O=C(Oc1ccccc1C(=S)N1CCCCC1)c1cc([N+](=O)[O-])cc([N+](=O)[O-])c1` was 8.91 µM (active); that for `O=C(Nc1ccc(NC(=O)c2ccco2)c(Cl)c1)c1cccc([N+](=O)[O-])c1` was “inactive”.
The value for `COc1ccc(NC(=O)c2ccc(OC)cc2)cc1` was “inactive”.
`CCN(C(=O)c1ccc(Br)cc1)c1ccccc1`: the Potency result was “inactive”.
Consider `COc1ccc(CCN(C)CCN2C(=O)c3ccccc3C2=O)cc1OC`, for which the Potency entry is “inactive”.
For `CC(=O)Nc1ccc(OCCC[n+]2cccc(C(=O)[O-])c2)cc1`, the Potency result is “inactive”.
To `O=C(CCn1c(SCC(=O)c2ccccc2)nc2ccccc2c1=O)NCc1ccc(F)cc1` belongs “inactive”; to `CCN(CC)S(=O)(=O)c1cccc(C(=O)Nc2ccccc2)c1`, “inactive”; to `CC(C)(C)C1CCC(=NNC(=O)c2ccc(Br)o2)CC1` (stereo not drawn), “inactive”.
Take `C/C(=N/NC(=O)c1ccc(Br)o1)c1ccc(C)o1`: the Potency result is “inactive”.
As to `Cc1cccc(CN2CCN(Cc3cnn(-c4ccccc4F)c3)CC2CCO)n1` (stereo not drawn), the Potency result was “inactive”.
For `CCOc1ccc(OCC)c(NC(=O)C2CCN(S(=O)(=O)c3c(C)noc3C)CC2)c1`, the Potency entry was “inactive”.
For `CO/N=C/c1cn(-c2ccc(Cl)cc2)nn1`, the Potency entry is “inactive”.
As to `COc1ccc(N2C(=O)/C(=C\c3ccco3)N=C2SCC(N)=O)cc1Cl`, the Potency result was “inactive”.
`COC(C)C(C(=O)OCC1=CCN2CC[C@H](O)[C@@H]12)C(C)C` (stereo partly drawn): the Potency result is “inactive”.
For `CN(C)c1ccc(C(=S)N2CCN(C(=S)Nc3ccc(Cl)cc3)CC2)cc1`, the Potency result is “inactive”.
Turning to `COc1ccc2c(c1)CCC/C2=N\OC(=O)c1ccccc1F`, the Potency result is “inactive”.
`NS(=O)(=O)c1ccc(CCNC(=O)c2ccc(Cl)cc2[N+](=O)[O-])cc1`: the Potency result is “inactive”.
Consider `CCCC1(C(=O)OC)NC(c2ccco2)C2C(=O)N(C)C(=O)C21` (stereo not drawn), for which the Potency entry was “inactive”.
In the case of `Cc1noc(C)c1COC(=O)COc1ccc(-c2ccccc2)cc1`, the Potency result is “inactive”.
`COCC1CCCN(Cc2nc(-c3ccc4c(c3)OCO4)no2)C1` (stereo not drawn): the Potency entry was “inactive”.
`CNS(=O)(=O)c1ccc(NC(=O)C2CC(=O)N(c3ccc(Cl)cc3)C2)cc1` (stereo not drawn): the Potency entry was “inactive”.
To `CC1CCN(C(=S)c2cccc(O)c2)CC1` belongs 31.6 µM (active); to `S=C(NC1CCCCC1)NN1CCOCC1`, “inactive”.
Regarding `Cc1nnsc1C(=O)NCc1c(F)cccc1Cl`, the Potency result was “inactive”.
On to `CCOc1ccc(NC(=O)C2CCCN(C(=O)Nc3ccccc3)C2)cc1` (stereo not drawn), for which the Potency entry was “inactive”.
On to `CCCCN(C(=O)/C=C/c1ccco1)c1c(N)n(CC(C)C)c(=O)[nH]c1=O`, for which the Potency result was “inactive”.
For the compound `COc1cccc(NC(=O)c2ccc(Cn3cc([N+](=O)[O-])cn3)o2)c1`, the Potency was 14.1 µM (active).
As to `Cc1cc([N+](=O)[O-])ccc1NC(=O)c1ccc(NC(=O)C(C)C)cc1`, the Potency result was “inactive”.
For `COc1ccc(CN(Cc2ccc(OC)cc2)C(=O)c2cccs2)cc1`, the Potency is 8.91 µM (active).
For `O=S(=O)(NN=C1CCCCCCC1)c1ccc(Br)cc1`, the Potency was 11.2 µM (active).
As to `Cn1c(CNc2nc(-c3ccccc3)cs2)nnc1SCC(=O)c1ccccc1`, the Potency result was “inactive”.
As for `COc1ccc(CCCc2nnc(SCc3nc4ccccc4c(=O)[nH]3)n2C)cc1`, the Potency entry is “inactive”.
Take `Cc1ccc(CN2CCN(Cc3cn(C)nc3-c3ccccc3)CC2CCO)o1` (stereo not drawn): the Potency result is “inactive”.
Take `CC1Cc2ccccc2N1C(=O)CSc1nnc(-c2ccc(S(=O)(=O)N3CCCCC3)cc2)o1` (stereo not drawn): the Potency entry is “inactive”.
Take `CSc1ncccc1C(=O)OCc1ccc(Br)cc1`: the Potency result was “inactive”.
Turning to `c1ccc(Nc2n[nH]nc2-c2ccccc2)cc1`, the Potency result was “inactive”.
`COc1ccc(C2OCC3(CO2)SC(=O)NC3=O)cc1OC` (stereo not drawn): the Potency result is “inactive”.
To `NNC(=O)C1CC(O)CN1S(=O)(=O)c1ccc(Cl)cc1` (stereo not drawn) belongs “inactive”; to `CC(=O)NC1C(Oc2ccc(C=O)cc2)OC(COC(C)=O)C(OC(C)=O)C1OC(C)=O` (stereo not drawn), 3.55 µM (active); to `Cc1c(C=O)n(C)n(-c2ccccc2)c1=O`, “inactive”.
Consider `O=C(NC(=S)Nc1ccc(NC(=O)c2cccs2)cc1)c1ccc([N+](=O)[O-])cc1`, for which the Potency entry is “inactive”.
With `COC(=O)c1c(C(=O)OC)c(-c2cccc(C)c2)n2c1CS(=O)C2` (stereo not drawn), the Potency entry was “inactive”.
`COC(=O)C1=C(N)Oc2c(oc(CO)cc2=O)C1c1c(F)cccc1Cl` (stereo not drawn): the Potency entry was “inactive”.
The value for `Cc1ccc(S(=O)(=O)N2CCC(C(=O)OCC(=O)N3CC(=O)Nc4ccccc43)CC2)cc1` was 12.6 µM (active); that for `COc1ccc(NS(=O)(=O)c2ccc(NC(=S)NC(=O)CC(C)C)cc2)cc1` was 12.6 µM (active); that for `CCn1c(SCC(=O)c2ccc3ccccc3c2)nnc1-c1cccs1` was “inactive”.
For the compound `C=CCn1c(=S)sc2c(=O)[nH]c(C)nc21`, the Potency result is “inactive”.
The value for `CCOc1ccc(S(=O)(=O)Nc2ccncc2)c(C)c1C` was “inactive”; that for `Cn1c2ccccc2c(=O)c2c(O)cccc21` was “inactive”.
To `CCN(CC(=O)Nc1ccc2c(c1)OCCO2)Cc1cc(=O)oc2cc(C)c(C)cc12` belongs 10 µM (active); to `CC(=O)N(CN1C(=O)C2C3C=CC(C3)C2C1=O)c1cccc(Cl)c1` (stereo not drawn), “inactive”.
As for `NC(=O)c1ccccc1N(Cc1ccccc1)S(=O)(=O)c1ccccc1`, the Potency result is “inactive”.
To `Cc1nn(C)c(C)c1Sc1ccccc1N` belongs “inactive”; to `O=C(COC(=O)c1ccc(F)cc1)Nc1nc2ccc([N+](=O)[O-])cc2s1`, “inactive”.
As for `CCC(C(=O)NCc1ccc(OC)cc1)n1nc(C)n2c(cc3occc32)c1=O` (stereo not drawn), the Potency entry is “inactive”.
Regarding `COc1ccc(N=C2SC(C(=O)Nc3ccc(F)cc3)CC(=O)N2C)cc1` (stereo not drawn), the Potency result is “inactive”.
Consider `CC1(C)Cc2cccc(OCC(=O)Nc3nccs3)c2O1`, for which the Potency result is “inactive”.
Take `Cc1nc2ccccc2c2oc(C(=O)NCC3CCCO3)cc12` (stereo not drawn): the Potency was 14.1 µM (active).
The value for `CC(=O)c1ccc(S(=O)(=O)Nc2ccc(C(=O)NCC(c3ccccc3)N(C)C)cc2)cc1` (stereo not drawn) was 2.82 µM (active); that for `COc1cccc(-c2nc3n(n2)C(c2ccccc2Cl)C(C(N)=O)=C(C)N3)c1` (stereo not drawn) was “inactive”.
On to `COCCOC(=O)C1=C(C)NC(=O)NC1c1ccc(Cl)cc1` (stereo not drawn), for which the Potency entry is “inactive”.
The value for `COc1cccc(NC(=O)CN(C)CC(=O)Nc2ccc3c(c2)CCC3)c1` was “inactive”.
For `O=C(NC1CC1)C1CCCN(C(=O)NC2CCCCC2)C1` (stereo not drawn), the Potency entry was “inactive”.
To `O=C1N(Cc2ccc3c(c2)OCO3)c2ccccc2C1(O)c1c[nH]c2ccccc12` (stereo not drawn) belongs 3.16 µM (active); to `CONc1nc2nonc2nc1NOC`, “inactive”.
On to `Nc1ccccc1N`, for which the Potency result is “inactive”.
On to `CC(OC(=O)CCc1nc(=O)c2ccccc2n1C)C(=O)NCc1ccc2c(c1)OCO2` (stereo not drawn), for which the Potency result is “inactive”.
For `CN1CCN(c2ccc(S(=O)(=O)Nc3ccccc3)cc2[N+](=O)[O-])CC1`, the Potency result is “inactive”.
To `Cc1c(NS(=O)(=O)c2ccc(NC3CCCC3)c([N+](=O)[O-])c2)c(=O)n(-c2ccccc2)n1C` belongs “inactive”.
For `O=C(N/N=C/c1coc2ccccc2c1=O)c1cc2ccccc2o1`, the Potency is 10 µM (active).
In the case of `CC(C(=O)NC1CCCC1)N(c1ccc(Oc2ccccc2)cc1)S(C)(=O)=O` (stereo not drawn), the Potency entry is “inactive”.
As for `CNC(=O)NC(=O)CSc1nnc(-c2ccc(F)cc2)n1CC1CCCO1` (stereo not drawn), the Potency entry was “inactive”.
To `Cc1nn(C)c(Oc2ccccc2)c1[N+](=O)[O-]` belongs “inactive”; to `COc1cc([C@H](Cc2ccccc2)NC(C)=O)oc(=O)c1`, “inactive”.
In the case of `CC(C)=C1SC(N2CCN(c3cccc(C)c3)CC2)=NC1=O`, the Potency entry was “inactive”.
On to `CCOc1ccc(NS(=O)(=O)c2ccc(C)c(C(N)=O)c2)cc1`, for which the Potency result is “inactive”.
Take `Clc1cccc(-c2nc(NCC3CCCO3)c3ccccc3n2)c1` (stereo not drawn): the Potency entry is “inactive”.
In the case of `O=P(O)(CN1CCCCCC1)C1Cc2ccccc2C1`, the Potency entry is “inactive”.
On to `COC(=O)C1=C(C)NC(=O)NC1/C=C/c1ccccc1` (stereo not drawn), for which the Potency entry was “inactive”.
`C1CC1Cc1noc(CN2CCN(CC3CC3)CC2)n1`: the Potency entry is “inactive”.
Consider `COc1cc(NC(=O)COC(=O)c2cnc(C)cn2)c(C)cc1[N+](=O)[O-]`, for which the Potency entry was “inactive”.
As for `CSc1nc(C)cc(SC(C(C)=O)C(=O)Nc2ccccc2)n1` (stereo not drawn), the Potency was 15.8 µM (active).
Take `Cc1ccc(C)c(NC(=O)CCC(=O)N/N=C2/CC(=O)CC(C)(C)C2)c1`: the Potency entry was “inactive”.
On to `C/C=C/C=C/C(=O)OCC(=O)Nc1ccc(Cl)cc1`, for which the Potency result is “inactive”.
The value for `CC(=O)n1cc([C@@H]2C=C(C(=O)N3CCN(Cc4ccc5c(c4)OCO5)CC3)O[C@H](OCc3ccc(CO)cc3)C2)c2ccccc21` was 25.1 µM (active).
`CCc1nc2oc3ccccc3c(=O)c2c(=O)n1Cc1ccc(OC)cc1`: the Potency result is “inactive”.
Regarding `COC(=O)c1sccc1NC(=O)c1csc2c1CCCC2`, the Potency was 22.4 µM (active).
On to `Cc1nn2c(c1-c1ccccc1)N=C(c1ccco1)CC2c1ccccc1` (stereo not drawn), for which the Potency is 22.4 µM (active).
On to `COc1ccccc1CN(C)c1nnnn1-c1ccccc1`, for which the Potency entry is “inactive”.
With `CCOC(=O)c1c(/N=C/C2C(=O)CC(C)(C)CC2=O)sc(C)c1C`, the Potency is 2.24 µM (active).
As to `O=Cc1c(Cl)cccc1Cl`, the Potency is 14.1 µM (active).
On to `O=C(Nc1ccc(Cl)cc1)N1CCc2[nH]c3ccccc3c2C1`, for which the Potency result is “inactive”.
The value for `OCCNCCOc1ccc(Cl)c(Cl)c1` was “inactive”; that for `N#Cc1c(/N=C/N2CCCC2)oc(-c2ccccc2)c1-c1ccccc1` was 7.94 µM (active).
The value for `CC/C(=N\NC(=S)NC(C)C)c1ccc(OC(F)F)cc1` was “inactive”.
As to `O=C(c1ccc2ccccc2n1)N1CCN(c2ccccc2Cl)CC1`, the Potency entry was “inactive”.
